Activity calls are given as the source filed them. Unless noted, no rule for the calls is given here.
Tests used:
[1] = compound effects on lung adenocarcinoma cell viability – A549, calcein-AM fluorescence, 48 h, basal, profiling panel (AID 1162); conditions: higher = more signal; also: test concentration not given here
[2] = compound effects on differentiated 3T3-L1 adipocyte viability – cell-based, 3T3-L1 adipocytes, calcein-AM fluorescence, 48 h, basal, profiling panel (AID 1163); conditions: 3T3-L1 adipocytes viability, higher = more signal; also: test concentration not given here
[3] = compound effects on hepatocellular carcinoma cell viability – HepG2, calcein-AM fluorescence, 48 h, basal, profiling panel (AID 1164); conditions: higher = more signal; also: test concentration not given here
[4] = compound effects on multiple myeloma cell viability – MM1S, calcein-AM fluorescence, 48 h, basal, profiling panel (AID 1165); conditions: higher = more signal; also: test concentration not given here
[5] = calcein-AM signal in unstimulated myeloma cells – cell-based, calcein-AM fluorescence, 48 h, PK04 Diversity Set, profiling panel (AID 1166); conditions: RPMI8226 myeloma viability, higher = more signal;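 also: cells grown under basal conditions without added stimulus; test concentration not given here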
[6] = JC-1 mitochondrial signal, unstimulated HepG2 cells – cell-based, JC-1 fluorescence, 24 h, 100 nL compound, profiling panel (AID 1167); conditions: HepG2 mitochondrial potential, higher = more signal; also: test concentration not given here
[7] = JC-1 mitochondrial signal, unstimulated adipocytes – cell-based, JC-1 fluorescence, 3T3-L1 adipocytes, 24 h, 100 nL compound, profiling panel (AID 1168); conditions: JC-1 mitochondrial fluorescence, higher = more signal, called active from +8 up or from −8 down; also: test concentration not given here
[8] = JC-1 mitochondrial signal, unstimulated myeloma cells – cell-based, JC-1 fluorescence, RPMI8226, 24 h, 100 nL compound, profiling panel (AID 1169); conditions: JC-1 mitochondrial potential fluorescence, higher = more signal; also: test concentration not given here
[9] = JC-1 mitochondrial signal, unstimulated MM1S myeloma – cell-based, JC-1 fluorescence, 24 h, 100 nL compound, profiling panel (AID 1170); conditions: MM1S mitochondrial potential, higher = more signal; also: test concentration not given here
[10] = resazurin metabolic signal in A549 cells – cell-based, resazurin fluorescence, 24 h, PK04 Diversity Set, profiling panel (AID 1171); conditions: A549 viability, higher = more signal, called active from +8 up or from −8 down; also: test concentration not given here
[11] = resazurin metabolic signal in HepG2 cells – cell-based, resazurin fluorescence, 24 h, PK04 Diversity Set, profiling panel (AID 1172); conditions: HepG2 viability, higher = more signal; also: test concentration not given here
[12] = budding yeast growth changes without added modifier – OD600, strain BY4716, 24 h, basal condition, primary screen (AID 1173); conditions: S. cerevisiae BY4716 growth, OD600, 24 h; higher = more signal, called active from +8 up or from −8 down
[13] = viability profiling in MM1S myeloma cells – cell-based, resazurin fluorescence, basal, 24 h, PK04 Diversity Set, profiling panel (AID 1174); conditions: higher = more signal, called active from +8 up or from −8 down; also: test concentration not given here
[14] = target: Dihydroorotate dehydrogenase (quinone), mitochondrial (Plasmodium falciparum (isolate 3D7)) (UniProt Q08210); assay: inhibition of P. falciparum DHODH – biochemical, C-terminal His tag, absorbance 600 nm, primary screen (AID 1175); conditions: PfDHODH enzyme, DCIP absorbance 600 nm; higher = more signal, called active from +8 up or from −8 down;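 also: recombinant parasite enzyme with a five histidine tag at its C terminus; test concentration not given here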
Sequence of Dihydroorotate dehydrogenase (quinone), mitochondrial (Plasmodium falciparum (isolate 3D7)) (Q08210 whole entry, looked up): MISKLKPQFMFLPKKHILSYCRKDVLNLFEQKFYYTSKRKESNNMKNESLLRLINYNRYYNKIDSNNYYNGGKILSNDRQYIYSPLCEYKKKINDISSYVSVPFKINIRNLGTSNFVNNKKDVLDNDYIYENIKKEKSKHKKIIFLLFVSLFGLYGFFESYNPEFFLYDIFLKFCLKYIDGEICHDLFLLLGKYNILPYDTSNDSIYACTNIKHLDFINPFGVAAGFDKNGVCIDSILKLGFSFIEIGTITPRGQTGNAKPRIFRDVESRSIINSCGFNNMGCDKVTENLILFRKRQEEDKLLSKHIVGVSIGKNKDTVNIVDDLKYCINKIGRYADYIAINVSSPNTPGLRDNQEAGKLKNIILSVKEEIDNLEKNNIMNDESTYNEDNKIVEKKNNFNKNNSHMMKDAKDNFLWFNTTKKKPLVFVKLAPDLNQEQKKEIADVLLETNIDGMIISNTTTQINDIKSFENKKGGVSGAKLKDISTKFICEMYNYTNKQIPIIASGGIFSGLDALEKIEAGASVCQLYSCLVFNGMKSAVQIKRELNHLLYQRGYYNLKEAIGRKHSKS

[15] = inhibition of PAO1 biofilm formation – strain PAO1, LB-PBS medium, absorbance 600 nm, primary screen (AID 1176); also: test concentration not given here; conditions: P. aeruginosa PAO1 growth/biofilm, A600, 12 h; higher = more signal
[16] = growth modulation of vineyard yeast isolate – strain RM11-1a, OD600, basal, 24 h, primary screen (AID 1177);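 also: cultures grown under basal conditions with no added stressor; test concentration not given here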; conditions: S. cerevisiae RM11-1a growth, OD600, 24 h; higher = more signal, called active from +8 up or from −8 down
[17] = growth of efflux-deficient E. coli DRC39 – strain DRC39, OD650, 24 h, E. coli filamentation inducers, primary screen (AID 1178);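 also: growth measured as culture turbidity by optical density at 650 nm; test concentration not given here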; conditions: E. coli DRC39 acrAB, higher = more signal, called active from +8 up or from −8 down
[18] = growth of efflux-deficient E. coli DRC39 – strain DRC39, OD650, 48 h, E. coli filamentation inducers, primary screen (AID 1179);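 also: screen aims at cell division blockers that make cells filament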; conditions: E. coli DRC39 delta-acrAB growth, higher = more signal, called active from +8 up or from −8 down
[19] = viability profiling in RPMI8226 myeloma cells – cell-based, resazurin fluorescence, basal, 24 h, PK04 Diversity Set, profiling panel (AID 1180); conditions: higher = more signal;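 also: RPMI8826 multiple myeloma cell line at 5000 cells per well; test concentration not given here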
[20] = target: E3 ubiquitin-protein ligase XIAP (Homo sapiens) (UniProt P98170); assay: small molecules binding XIAP protein – biophysical, small-molecule microarray, fluorescence 635 nm, primary screen (AID 1181); conditions: higher = more signal;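 also: score merges 667 nm emission and signal to noise over triplicate slides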
Sequence of E3 ubiquitin-protein ligase XIAP (Homo sapiens) (P98170 whole entry, looked up): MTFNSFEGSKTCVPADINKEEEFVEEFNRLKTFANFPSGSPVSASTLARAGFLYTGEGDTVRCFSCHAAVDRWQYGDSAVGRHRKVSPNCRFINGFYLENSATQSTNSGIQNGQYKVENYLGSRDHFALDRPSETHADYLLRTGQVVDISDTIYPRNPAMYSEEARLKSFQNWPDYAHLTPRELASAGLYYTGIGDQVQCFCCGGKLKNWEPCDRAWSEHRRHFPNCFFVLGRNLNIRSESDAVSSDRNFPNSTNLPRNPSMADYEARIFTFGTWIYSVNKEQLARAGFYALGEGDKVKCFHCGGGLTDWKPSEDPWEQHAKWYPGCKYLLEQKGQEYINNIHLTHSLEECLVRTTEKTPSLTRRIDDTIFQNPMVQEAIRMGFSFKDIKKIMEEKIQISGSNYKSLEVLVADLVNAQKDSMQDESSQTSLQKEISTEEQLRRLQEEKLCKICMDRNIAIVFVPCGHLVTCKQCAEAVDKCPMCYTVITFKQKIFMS

COC(=O)[C@@H]1CC[C@H](C)[C@@H](c2ccc(Br)cc2)N1C(=O)C(F)(F)F
z-score [1]: -0.0701
z-score [2]: -0.0882
z-score [3]: -0.434
z-score [4]: -1.24
z-score [5]: 0.468
z-score [6]: 0.399
z-score [7]: 0.0984 (inactive)
z-score [8]: 0.508
z-score [9]: 0.554
z-score [10]: 0.839 (inactive)
z-score [11]: 0.0841
z-score [12]: -0.475 (inactive)
z-score [13]: 0.27 (inactive)
composite z-score [14]: 0.724 (inactive)
z-score [15]: 0.213 (inactive)
z-score [16]: 1.21 (inactive)
z-score [17]: -0.0765 (inactive)
z-score [18]: -0.204 (inactive)
z-score [19]: 0.399
composite z-score [20]: 0.0225

COCOc1ccc(Br)cc1C(=O)C=Cc1ccc2c(c1)OCO2
z-score [1]: -0.206
z-score [2]: -0.342
z-score [3]: -2.2
z-score [4]: -3.48
z-score [5]: -3.81
z-score [6]: 1.28
z-score [7]: 0.0274 (inactive)
z-score [8]: -1.12
z-score [9]: -2.71
z-score [10]: -1.56 (inactive)
z-score [11]: -2.37
z-score [12]: -3.33 (inactive)
z-score [13]: -3.86 (inactive)
composite z-score [14]: -1.1 (inactive)
z-score [15]: 1.01 (inactive)
z-score [16]: 0.616 (inactive)
z-score [17]: 0.725 (inactive)
z-score [18]: 0.253 (inactive)
z-score [19]: -3.36
composite z-score [20]: -0.0076

O=C1[C@H]2[C@H]3[C@H](O)[C@H](O)CC(=NO[C@@H]4O[C@H](CO)[C@@H](O)[C@H](O)[C@H]4O)[C@@H]3CC[C@H]2C(=O)N1C[C@@H]1CCCO1
z-score [1]: -0.863
z-score [2]: -0.0334
z-score [3]: -0.618
z-score [4]: -0.0584
z-score [5]: -2.03
z-score [6]: -0.42
z-score [7]: -0.0322 (inactive)
z-score [8]: 0.0485
z-score [9]: -1.16
z-score [10]: 0.226 (inactive)
z-score [11]: -0.0979
z-score [12]: -2.29 (inactive)
z-score [13]: -0.589 (inactive)
composite z-score [14]: -2.39 (inactive)
z-score [15]: -0.589 (inactive)
z-score [16]: -0.633 (inactive)
z-score [17]: 0.564 (inactive)
z-score [18]: 0.172 (inactive)
z-score [19]: 0.062
composite z-score [20]: -0.152

CC(C)CON=C1[C@H]2CCn3c(=O)n(C)c(=O)n3[C@H]2[C@H](O)[C@@H]2O[C@H]12
z-score [1]: 0.543
z-score [2]: 0.632
z-score [3]: 0.361
z-score [4]: 0.191
z-score [5]: -0.441
z-score [6]: -0.383
z-score [7]: -0.444 (inactive)
z-score [8]: -0.581
z-score [9]: 0.0994
z-score [10]: -0.143 (inactive)
z-score [11]: -0.423
z-score [12]: 0.0789 (inactive)
z-score [13]: 0.0226 (inactive)
composite z-score [14]: -0.764 (inactive)
z-score [15]: -0.425 (inactive)
z-score [16]: -0.353 (inactive)
z-score [17]: -0.0374 (inactive)
z-score [18]: -0.0718 (inactive)
z-score [19]: -0.347
composite z-score [20]: -0.117

CO[C@@H]1COC(=O)[C@@H]2CCCN2C(=O)[C@@H](C)COC(=O)CCC[C@H]1C
z-score [1]: -0.0294
z-score [2]: -0.0132
z-score [3]: 0.586
z-score [4]: -0.407
z-score [5]: 0.498
z-score [6]: -0.189
z-score [7]: -2.2 (inactive)
z-score [8]: -0.0065
z-score [9]: -1.2
z-score [10]: -1.07 (inactive)
z-score [11]: -0.668
z-score [12]: -0.482 (inactive)
z-score [13]: -0.27 (inactive)
composite z-score [14]: -1.47 (inactive)
z-score [15]: -0.197 (inactive)
z-score [16]: -2.66 (inactive)
z-score [17]: -0.0549 (inactive)
z-score [18]: -0.0609 (inactive)
z-score [19]: -0.304
composite z-score [20]: 0.134

C=CC[C@@H]1C=C[C@H](ON=C2C[C@@H](O)[C@@H](O)[C@@H]3[C@@H]4C(=O)N(CC)C(=O)[C@@H]4CC[C@@H]23)[C@@H](CO)O1
z-score [1]: -0.98
z-score [2]: 1
z-score [3]: 0.281
z-score [4]: -1.44
z-score [5]: -1.23
z-score [6]: -0.495
z-score [7]: 0.265 (inactive)
z-score [8]: 0.216
z-score [9]: -0.354
z-score [10]: -0.28 (inactive)
z-score [11]: -1.05
z-score [12]: -0.099 (inactive)
z-score [13]: -0.415 (inactive)
composite z-score [14]: -2.18 (inactive)
z-score [15]: -0.0781 (inactive)
z-score [16]: -0.466 (inactive)
z-score [17]: -0.939 (inactive)
z-score [18]: -1.5 (inactive)
z-score [19]: -0.216
composite z-score [20]: -0.289

CC[C@@H](c1ccccc1)n1c(=O)n2n(c1=O)[C@H]1[C@H](O)[C@@H]3O[C@@H]3C(=NOCc3ccccc3)[C@H]1CC2
z-score [1]: -2.83
z-score [2]: 0.229
z-score [3]: -3.76
z-score [4]: -3.1
z-score [5]: -3.84
z-score [6]: 0.517
z-score [7]: -0.327 (inactive)
z-score [8]: -1.05
z-score [9]: -1.68
z-score [10]: -2.54 (inactive)
z-score [11]: -1.67
z-score [12]: -1.04 (inactive)
z-score [13]: -2.51 (inactive)
composite z-score [14]: 0.149 (inactive)
z-score [15]: -0.0819 (inactive)
z-score [16]: -0.15 (inactive)
z-score [17]: -0.527 (inactive)
z-score [18]: -0.95 (inactive)
z-score [19]: -2.34
composite z-score [20]: -0.0062

COc1ccc(O[C@H]2C=C[C@@H](c3ccccc3)O[C@@H]2COC(=O)CCC(C)=NOC[C@@H](O)COCc2ccco2)cc1
z-score [1]: 0.944
z-score [2]: 0.651
z-score [3]: 0.599
z-score [4]: -1.89
z-score [5]: 0.107
z-score [6]: -0.918
z-score [7]: 0.0665 (inactive)
z-score [8]: -0.313
z-score [9]: -1.12
z-score [10]: 0.402 (inactive)
z-score [11]: 0.206
z-score [12]: -1.06 (inactive)
z-score [13]: -1.11 (inactive)
composite z-score [14]: -2.35 (inactive)
z-score [15]: -0.0903 (inactive)
z-score [16]: -1.48 (inactive)
z-score [17]: -0.129 (inactive)
z-score [18]: -0.902 (inactive)
z-score [19]: 0.37
composite z-score [20]: 0.122

CC(C)[C@@H](OCc1ccccc1)[C@H](C)C=NO[C@@H](C)c1cn([C@H](CO)Cc2ccccc2)nn1
z-score [1]: 0.0751
z-score [2]: 0.143
z-score [3]: -0.112
z-score [4]: -0.265
z-score [5]: 0.0853
z-score [6]: -0.944
z-score [7]: -1.54 (inactive)
z-score [8]: 0.362
z-score [9]: -0.318
z-score [10]: -0.877 (inactive)
z-score [11]: -1.07
z-score [12]: -2.35 (inactive)
z-score [13]: -0.883 (inactive)
composite z-score [14]: -0.984 (inactive)
z-score [15]: 0.241 (inactive)
z-score [16]: -0.0022 (inactive)
z-score [17]: 0.805 (inactive)
z-score [18]: 0.633 (inactive)
z-score [19]: -1.63
composite z-score [20]: 0.0374

Reference: PubChem BioAssay
